Assay results as given in the supplement of paper PMC11402862.

Tested on: PPARgamma LBD (GAL4 fusion)
Assay: luciferase reporter transactivation, fold of solvent control; higher = stronger receptor activation
Conditions: HEK293T, exposure time: 24 h
Description: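 HEK293T cells were transiently transfected with a GAL4-DBD fused to the ligand-binding domain of a human nuclear receptor (PPARα, PPARγ, PPARδ, FXR, LXRα, PXR, RARα or CAR), the GAL4-(UAS)5-TK firefly luciferase reporter and a Renilla luciferase normalisation plasmid. Cells were exposed to compound for 24 h in 0.5% DMSO. Firefly/Renilla luciferase was expressed as fold of the solvent control (=1). Values are the mean of 2-3 biological replicates; receptor agonists were used as positive controls.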

OCCC(F)(F)C(F)(F)C(F)(F)C(F)(F)C(F)(F)C(F)(F)F [6:2 fluorotelomer alcohol] showed a luciferase reporter transactivation (concentration: 1 µM) of 1.1, a luciferase reporter transactivation (concentration: 5 µM) of 1 and a luciferase reporter transactivation (concentration: 10 µM) of 0.973. It also gave a luciferase reporter transactivation (concentration: 25 µM) of 1.1, a luciferase reporter transactivation (concentration: 50 µM) of 1.09 and a luciferase reporter transactivation (concentration: 100 µM) of 0.563. The luciferase reporter transactivation (concentration: 250 µM) was 1.25 and the luciferase reporter transactivation (concentration: 500 µM) was 1.1.

O=C(O)C(F)(F)C(F)(F)C(F)(F)C(F)(F)F [perfluoropentanoic acid] showed a luciferase reporter transactivation (concentration: 1 µM) of 1.01, a luciferase reporter transactivation (concentration: 5 µM) of 1.01 and a luciferase reporter transactivation (concentration: 10 µM) of 0.918. For the same compound, the luciferase reporter transactivation (concentration: 25 µM) was 0.953, the luciferase reporter transactivation (concentration: 50 µM) was 0.925 and the luciferase reporter transactivation (concentration: 100 µM) was 0.858. The luciferase reporter transactivation (concentration: 250 µM) was 0.947 and the luciferase reporter transactivation (concentration: 500 µM) was 1.11.

O=S(=O)(O)CCC(F)(F)C(F)(F)C(F)(F)C(F)(F)C(F)(F)C(F)(F)C(F)(F)C(F)(F)F [8:2 fluorotelomer sulfonic acid] was tested, and the luciferase reporter transactivation (concentration: 1 µM) was 0.851, the luciferase reporter transactivation (concentration: 5 µM) was 0.861 and the luciferase reporter transactivation (concentration: 10 µM) was 0.922. It also gave a luciferase reporter transactivation (concentration: 25 µM) of 0.905, a luciferase reporter transactivation (concentration: 50 µM) of 1.04 and a luciferase reporter transactivation (concentration: 100 µM) of 1.31. It also gave a luciferase reporter transactivation (concentration: 250 µM) of 1.04 and a luciferase reporter transactivation (concentration: 500 µM) of 0.846.

Work on O=S(=O)(O)CCC(F)(F)C(F)(F)C(F)(F)C(F)(F)C(F)(F)C(F)(F)F [6:2 fluorotelomer sulfonic acid] yielded a luciferase reporter transactivation (concentration: 1 µM) of 1.45, a luciferase reporter transactivation (concentration: 5 µM) of 1.66 and a luciferase reporter transactivation (concentration: 10 µM) of 1.6. The luciferase reporter transactivation (concentration: 25 µM) was 1.57, the luciferase reporter transactivation (concentration: 50 µM) was 1.9 and the luciferase reporter transactivation (concentration: 100 µM) was 2.81.

Cc1c(C)c2c(c(C)c1O)CCC(C)(COc1ccc(CC3SC(=O)NC3=O)cc1)O2 (stereo unspecified) [troglitazone] showed a luciferase reporter transactivation (concentration: 10 µM) of 27.7.
